According to PubChem BioAssay AID1345085 (National Center for Advancing Translational Sciences (NCATS), 2018):
Records with an inconclusive call do not appear. The source made the active and inactive calls. The call rests on the fitted dose curve; in most records, active means well fitted cell-killing curve with a large enough effect; inconclusive means small, poorly fitted or top-dose-only effect, or effect the other way; inactive means no such curve, though single readings can be large or run the other way. *1 amine or outer side, *2 acyl side, *3 side chain or, on linkers, in order; H or OH if unused. Where a SMILES comes first, the peptide text is derived from it. Bridges are numbered along the chain shown (N, C = ends). Roman numbers before positions name the chains, in order. [ ]: non-standard residue; d: D form. Actinocin(9to1) = Cc1c2oc3c(C)ccc(C(=O)[*:1])c3nc-2c(C(=O)[*:2])c(N)c1=O; NMeV = CN[C@H](C(=O)O)C(C)C; Sar = CNCC(=O)O

What follows are compounds tested on SKOV3 (assay: Confirmatory qHTS for gynecologic anti-cancer compounds from libraries of approved drugs and bioactive compounds). Conditions: gynecologic cancer cell panel viability, ATPlite luminescence, 48 h; series mostly up to 57.6 µM; activity change, negative = viability loss: at the top concentration.
In short: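 ATPlite luminescence read-out of cell viability; IC50 from 11-point 1:3 titrations, 57.5 uM to 0.977 nM, 48 h compound exposure at 37 C, 5% CO2. Cells seeded at 1,000/well 16 h before dosing.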
Further: nearly all actives have a fitted effect of over 55% in size.
On the % scale 0 is the no-effect control and ±100 the full control effect; potency means the concentration at half of the fitted maximal effect.

| Compound | activity change, negative = viability loss | Potency |
| --- | --- | --- |
| O=C(NOCC1CC1)c1ccc(F)c(F)c1Nc1ccc(I)cc1Cl | -4.7% (inactive) |  |
| CN1C2CCC1CC(OC(=O)[C@H](CO)c1ccccc1)C2 (stereo partly drawn) | -7.8% (inactive) |  |
| CC(=O)Nc1cccc(-n2c(=O)n(C3CC3)c(=O)c3c(Nc4ccc(I)cc4F)n(C)c(=O)c(C)c32)c1 |  | 306 nM (active) |
| O=C(c1ccc(/C=C/c2n[nH]c3ccccc23)cc1)N1CCNCC1 |  | 21700 nM (active) |
| Cc1csc(NC(=O)c2sc3nc4c(c(C(F)(F)F)c3c2N)CCC4)n1 |  | 1530 nM (active) |
| CC(C)n1nc(-c2cc3cc(O)ccc3[nH]2)c2c(N)ncnc21 |  | 3850 nM (active) |
| Cc1c(C)n(Cc2ccc(-c3ccccc3C(=O)O)cc2)c2ccc(C(=O)N[C@@H](C)c3ccc([N+](=O)[O-])cc3)cc12 | 27.9% (inactive) |  |
| Cc1c2oc3c(C)ccc(C(=O)N[C@@H]4C(=O)N[C@H](C(C)C)C(=O)N5CCC[C@H]5C(=O)N(C)CC(=O)N(C)[C@@H](C(C)C)C(=O)O[C@@H]4C)c3nc-2c(C(=O)N[C@@H]2C(=O)N[C@H](C(C)C)C(=O)N3CCC[C@H]3C(=O)N(C)CC(=O)N(C)[C@@H](C(C)C)C(=O)O[C@@H]2C)c(N)c1=O (I: T[dV]P[Sar][NMeV] / II: T[dV]P[Sar][NMeV]; ester I:1-I:C, II:1-II:C; linker I:N-II:N via Actinocin(9to1)) |  | 544 nM (active) |
| CCOC(=O)C1=C(C)NC2=C(C(=O)CC(C)(C)C2)C1c1ccc(-c2ccccc2)cc1 (stereo not drawn) | -7.85% (inactive) |  |
| CCC1C(=O)N(C)c2cnc(Nc3ccc(C(=O)NC4CCN(C)CC4)cc3OC)nc2N1C1CCCC1 (stereo not drawn) |  | 109 nM (active) |
| CCCCc1nc2cc(/C=C/C(=O)NO)ccc2n1CCN(CC)CC |  | 769 nM (active) |
| Cc1cc(Nc2nc(N[C@@H](C)c3ncc(F)cn3)ncc2Cl)n[nH]1 | -9.9% (inactive) |  |
| CCCC(=O)O[C@]1(C(=O)CCl)[C@@H](C)C[C@H]2[C@@H]3CCC4=CC(=O)C=C[C@]4(C)[C@@]3(F)C(=O)C[C@@]21C | -11.2% (inactive) |  |
| Cc1cncc2cccc(S(=O)(=O)N3CCCN(C(=O)CN)C[C@@H]3C)c12 | -34.9% (inactive) |  |
| Nc1ccn([C@@H]2O[C@H](CO)[C@@H](O)C2(F)F)c(=O)n1 |  | 1370 nM (active) |
| CN(C)CC/C=C1\c2ccccc2COc2ccccc21 | 7.32% (inactive) |  |
| COc1cc(N2CCC(N)CC2)ccc1Nc1ncc(Cl)c(-c2c[nH]c3ccccc23)n1 |  | 21700 nM (active) |

| Compound | activity change, negative = viability loss | Potency |
| --- | --- | --- |
| COc1cc2c(NC3CCN(C(C)C)CC3)nc(C3CCCCC3)nc2cc1OCCCN1CCCC1 |  | 30600 nM (active) |
| CNCc1ccc(-c2[nH]c3cc(F)cc4c3c2CCNC4=O)cc1 | 14.9% (inactive) |  |
| CNc1nc(Nc2ccc(C(=O)N3CCOCC3)cc2OC)ncc1Cl | 0.103% (inactive) |  |
| CN[C@@H](C)C(=O)N[C@H]1CN(C(=O)CC(C)C)CC[C@H]2CC[C@@H](C(=O)NC(c3ccccc3)c3ccccc3)N2C1=O |  | 611 nM (active) |
| CCS(=O)(=O)c1cccc(-c2cc(C(=O)NC3CCN(C)CC3)c(C)c3[nH]c4ncc(C)cc4c23)c1 |  | 4760 nM (active) |
| O=C1c2c(O)ccc(O)c2C(=O)c2c(NCCNCCO)ccc(NCCNCCO)c21 |  | 544 nM (active) |
| COC(C(=O)N1Cc2[nH]nc(NC(=O)c3ccc(N4CCN(C)CC4)cc3)c2C1)c1ccccc1 (stereo not drawn) | 10.3% (inactive) |  |
| Cn1cc(-c2[nH]c3cc(NC(=O)[C@H](N)C4CCCCC4)cc4c3c2C=NNC4=O)cn1 |  | 968 nM (active) |
| COc1cc(Nc2c(C#N)cnc3cc(OCCCN4CCN(C)CC4)c(OC)cc23)c(Cl)cc1Cl |  | 19300 nM (active) |
| Cc1ccc(C(=O)Nc2ccc(CN3CCN(C)CC3)c(C(F)(F)F)c2)cc1C#Cc1cnc2cccnn12 |  | 12200 nM (active) |
| O=C(CCCCCCC(=O)Nc1ccccc1)NO |  | 1370 nM (active) |
| S=c1nc[nH]c2nc[nH]c12 |  | 5440 nM (active) |
| CN1CCN(c2cccc(Nc3nc4c(-c5ccc(S(C)(=O)=O)cc5)cccn4n3)c2)CC1 | -10.2% (inactive) |  |
| CC(C)Oc1ccc2c(=O)c(-c3ccccc3)coc2c1 |  | 21700 nM (active) |
| Cc1cnc(Nc2cccc(CN3CCOCC3)c2)nc1Nc1cccc(S(=O)(=O)NC(C)(C)C)c1 |  | 10900 nM (active) |
| CN(C)C(CCOc1cccc2ccccc12)c1ccccc1 (stereo not drawn) | -1.7% (inactive) |  |
